From PubChem
HCV inh: HCV inhibition | Huh7.5.1 HCVcc-Cre infection, luciferase reporter, 44 h | 3.4% of 340,000 active | Potency, µM (series often up to 41.8 µM), most hits filed as inhibitors
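Cells seeded at 1,000/well and cultured 4 h, then compounds added followed by HCVcc-Cre virus (~0.5 moi). After 44 h further culture, luciferase substrate was added, plates held 15 min at room temperature, and luminescence read for 15 sec.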
Pf growth 48h: P. falciparum growth inhibition at 48 hours (one generation); P. falciparum luciferase growth in erythrocytes, 48 h; Potency, µM (top dose mostly 28.7 µM), most hits filed as inhibitors; 5.9% of 310,000 active; AID 504832
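Compounds are pin-transferred into medium, infected erythrocytes (2% hematocrit, 0.1% parasitemia final) are added, and plates sit one parasite generation at 37 C in 5% CO2. Detection reagent is then added and luminescence measured.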
AMA1 RON2 block: AMA1-RON2 (P. falciparum) interaction inhibition; AlphaScreen AMA1-biotinylated RON2 peptide binding; Potency, µM (highest dose often 58.2 µM), usual class: inhibitors; 0.2% of 360,000 active; AID 720542; further: nearly all actives have a fitted effect of over 45% in size
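AMA1 (3D7) with his tag at 25 nM final met compounds first, then biotinylated RON2 peptide at 25 nM; detection used donor plus acceptor beads, 10 µg/mL apiece, read by AlphaScreen after 30 min at room temperature.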
Pf growth 96h: P. falciparum growth inhibition at 96 hours; Potency, µM (top dose mostly 28.7 µM), usual class: inhibitors; P. falciparum luciferase reporter growth, 96 h; 6.9% of 320,000 active; AID 504834
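Parasite growth measured via integrated firefly luciferase reporter in P. falciparum. Infected erythrocytes at 2% hematocrit, 0.05% parasitemia final were treated 96 hours at 37 C under 5% CO2, and luminescence was read.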
Numbers stand for hits; – = inactive; ? = inconclusive; · = not tested or not shown; ! = not confirmed by another sample; [ ] = another dose, or the depositor's remark. Rows were chosen to be rich in hits. Some 11% of all compounds tested hit in one or more screens of this group. The call rests on the fitted dose curve; in most records, active means well fitted curve in the direction sought with a large enough effect; inconclusive means small, poorly fitted or top-dose-only effect, or another doubt; inactive means no such curve, though single readings can be large; an effect the other way counts as inactive or inconclusive.

SMILES	HCV inh	Pf growth 48h	AMA1 RON2 block	Pf growth 96h
CCOC(=O)C1=C(C)N=c2s/c(=C/c3ccc(OCC(=O)O)cc3)c(=O)n2C1c1ccc(SC)cc1 (stereo unspecified)	·	5.2µM	·	?
COc1ccc(N2C(=O)CC(N(CCc3ccc(OC)c(OC)c3)C(=S)Nc3ccccc3)C2=O)cc1 (stereo unspecified)	–	4.7µM	–	?
S=C(NCCOCCOCCNC(=S)Nc1ccccc1)Nc1ccccc1	–	6.6µM	–	–
Nc1cc(N)nc(CS)n1	–	–	–	–
Cc1cc(N2C(=O)C(=O)/C(=C(/O)c3ccc(F)cc3)C2c2ccc(Cl)cc2)no1 (stereo unspecified)	–	13µM	–	–
CCCCn1c(NC(=O)c2ccccc2)c(C#N)c2nc3ccccc3nc21	?	5.86µM	–	·
CCCC(O)(c1ccc(Br)cc1)C(CN1CCOCC1)c1ccc(Cl)cc1 (stereo unspecified)	?	2.33µM	–	–
Cc1[nH]n(C(N)=S)c(=O)c1N=Nc1cccc(C(F)(F)F)c1	–	1.3µM	–	?
CCc1ccc(-n2c(=O)c3c(C)c(C(=O)N(C)C)sc3n(CC(=O)NCc3ccco3)c2=O)cc1	–	–	–	?
CC1CCN(CCNC(=O)c2ccc3c(=O)n(Cc4ccc(Cl)cc4)c(=S)[nH]c3c2)CC1	6.3µM	3.7µM	–	–
COc1ccc(-c2noc(C3CCCN(C(=O)c4ccc(F)cc4)C3)n2)cc1 (stereo unspecified)	?	–	–	–
COc1ccc(CCNC(=S)Nc2ccc(OC)cc2)cc1	–	–	–	–
COc1ccc(CCNC(=O)C2CCCN(c3ncccn3)C2)cc1 (stereo unspecified)	–	–	–	–
COCCN(C(=O)CCc1ccc(OC)cc1)c1nnc(-c2ccncc2)s1	–	–	–	–
CCCn1c(C(C)Nc2nc(-c3ccc(Cl)c([N+](=O)[O-])c3)cs2)nc2cc(Cl)c(N3CCCCC3)cc21 (stereo unspecified)	?	?	–	?
COc1ccc(CCNc2nc(=S)[nH]c3cc(OC)c(OC)cc23)cc1OC	?	?	–	?
Cc1cc2c3nonc3ccc2n1-c1ccccc1	–	–	–	–
CCC1CCCCN1C(=O)C(=O)c1cn(CC(=O)N(CC)CC)c2ccccc12 (stereo unspecified)	–	–	–	10µM
COc1ccc2oc(C(=O)NCc3ccccc3CN3CCCC3)c(C)c2c1	?	12µM	–	?
COc1ccc(C2(C)NC(=O)N(CC(=O)Nc3ccc(Br)c(C)c3)C2=O)cc1OC (stereo unspecified)	?	–	–	–
CC(=O)c1c(C)[nH]c(C(=O)OCC(=O)Nc2cccc(S(=O)(=O)N(C)C)c2)c1C	6.3µM	?	–	?
Cc1ccccc1NC(=S)N1CCN(c2ccccc2Cl)CC1	?	–	–	–
CCOC(=O)c1c(S(=O)(=O)NCC(=O)Nc2cccc(C)c2)c(C)n(C)c1C	–	–	–	4.15µM
CC(C)OCCCNc1ncc2c(n1)CC(c1cccs1)CC2=O (stereo unspecified)	–	?	–	13µM
COc1cccc(C2=CC(=O)C[C@H](c3ccc(Cl)cc3)C2)c1	–	2.9µM	–	?
SMILES	HCV inh	Pf growth 48h	AMA1 RON2 block	Pf growth 96h
O=C(CC1C=CCC1)Nc1ccccc1 (stereo unspecified)	–	·	–	·
CC1(Cc2ccccc2OC(F)(F)F)C(=O)Nc2ccc(-c3ccsc3)cc21 (stereo unspecified)	·	·	–	·
Cc1ccc(S(=O)(=O)/N=C(\N)Nc2nc(C)c3cc(C)c(C)cc3n2)cc1	?	?	–	?
COC(=O)c1ccc(Cn2cnc3c(sc4nc(N5CCOCC5)c5c(c43)CCCC5)c2=O)o1	11µM!	1.7µM	–	–
Cc1cc(C(=O)N[C@@H](c2ccccc2)[C@]2(C)C[C@H]2[C@@H](C)C(=O)Nc2ccc3ccccc3c2)no1	–	–	–	?
COc1ccc(OC)c(-c2nnc3n2N=C(c2ccc(OC)c(OC)c2)CS3)c1	·	5.9µM	·	3.3µM
C=CCNc1nc(N)c([N+](=O)[O-])c(Nc2cccc(Cl)c2)n1	2.8µM	?	–	–
NNC(=O)CNC(=O)Nc1n[nH]c(=S)s1	·	·	–	·
COc1ncccc1C(=O)NC1CCCc2c1cnn2-c1cc(C)cc(C)c1 (stereo unspecified)	–	–	–	–
Cc1ccc(-n2nc3c(=O)n(CC(=O)NC4CCCCCC4)nc(C)c3c2C)cc1	–	–	–	13µM
CCCC(O)(c1ccc(Cl)cc1)C(CN1CCOCC1)c1ccccc1 (stereo unspecified)	?	·	–	?
CCOC(CN=c1nc(N(C)C)ss1)OCC	–	·	–	·
CC(C)(C)NC(=O)CN(C(=O)c1snc(C(=O)NC2CCCCC2)c1N)c1ccccc1F	?	12µM	–	–
CN(C)C(=O)c1ccc(NC(=O)c2cccc(S(=O)(=O)N3CCN(Cc4ccccc4)CC3)c2)cc1	?	·	–	·
O=C(Nc1ccccc1-c1nnc(SCc2ccc(Cl)cc2Cl)o1)c1ccccc1	?	–	–	2.33µM
